Here are results for 40 compounds from PubChem BioAssay (NCATS).

Unmarked numbers belong to inactive results. The rule behind the calls is not given here.
Potency is the fitted concentration of half-maximal effect.

The assay has as its system HIV-1 nucleocapsid protein NCp7 (binding to TG oligonucleotide). Briefly: HIV Nucleocapsid (AID 346).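 Note: potency is for inhibitors that block NC binding and lower polarization.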 The settings on record: HIV-1 NC / fluorescein-TGTGTGTG probe, fluorescence polarization. On the procedure:
NCGC Assay Overview: HIV-1 nucleocapsid protein (HIV-1 NC) is a small (6.5 kDa) basic zinc-finger protein which participates in packaging of viral genomic RNA. The spacing and metal-chelating residues (3 Cys, 1 His) of the Cys-X2-Cys-X4-His-X4-Cys Zn fingers are conserved among all known retroviruses (J. Med. Chem. 1998, 41, 1371-1381). HIV-1 NC was assayed for its binding to the consensus sequence single-stranded 5'-TGTGTGTG. […] High salt was included to increase the stringency of binding and inhibitor screen. Reducing agents and zinc were present to stabilize the nucleocapsid zinc-finger protein.
NCGC Assay Protocol Summary: Buffer. Hepes pH 7.5, 250mM NaCl, 1uM ZnCl2. 0.004% polyethylene glycol 20000. TCEP (100 uM) and 2-Mercaptoethanol (5 mM), added fresh the day of the experiment. Reagents/Controls. 10 nM TG4xF only in columns 3 and 4 as negative control. 10 nM TG4xF/100 nM HIV-1 NC in columns 1, 2, 5-48. Titration of control compound NSC-13778 (from 20 mM, then 1:2) pin-transferred to column 2. Assay Steps. Two uL of reagents were dispensed to 1536-well Kalypsys black plates. The plates were centrifuged for 1 min at 1000 rpm. Compounds and controls (20 nL) were transferred via Kalypsys PinTool. The plates were incubated for 1 hr at room temperature, and then read on ViewLux (Perkin-Elmer). High-throughput CCD imager using fluorescein polarization filter set and 45 seconds exposure time.
In general terms: Polarisation of emitted light reports the rotation of a fluorescent probe.
With `CC(C)CN1CC2(CCN(C(=O)c3ccncc3)CC2)C1`, the Potency was more than 20 µM. The value for `CN1CCC2(CC1)CCN(C(=O)Oc1ccccc1)CC2` was more than 20 µM; that for `CC(C)NC(=O)N1CCC2(CCNCC2)CC1` was more than 20 µM. Regarding `c1ccc(N2CCCC3(CCNCC3)C2)cc1`, the Potency was more than 20 µM. `N#Cc1ccc(CN2CC[C@@]3(CCCNC3)C2)cc1`: the Potency was more than 20 µM. Turning to `CN1CC[C@@]2(CCCN(C(=O)Oc3ccccc3)C2)C1`, the Potency was more than 20 µM.

Turning to `CC(C)CN1CCC2(CC1)CCN(S(C)(=O)=O)CC2`, the Potency was more than 20 µM.

Take `O=C(Oc1ccccc1)N1CCC2(CC1)CN(C(c1ccccc1)c1ccccc1)C2`: the Potency is more than 20 µM. Turning to `O=C(Nc1cccc(F)c1)N1CC[C@@]2(CCCN(C(=O)Oc3ccccc3)C2)C1`, the Potency is more than 20 µM. As to `CS(=O)(=O)N1CCC2(CC1)CN(Cc1ccncc1)C2`, the Potency was more than 20 µM. The value for `c1ccc(CN2CC[C@@]3(CCCNC3)C2)cc1` was more than 20 µM; that for `c1ccc(N2CC[C@@]3(CCCNC3)C2)nc1` was more than 20 µM.

Take `CN1CCCC2(CCN(C(=O)Oc3ccccc3)CC2)C1`: the Potency was more than 20 µM. The figure for `CC(C)CN1CC[C@@]2(CCCN(C(=O)c3ccncc3)C2)C1` is more than 20 µM. Turning to `COc1ccccc1CN1CC[C@@]2(CCCN(C(=O)Oc3ccccc3)C2)C1`, the Potency was more than 20 µM. The value for `O=C(c1ccncc1)N1CCC[C@@]2(CCN(Cc3nccs3)C2)C1` was more than 20 µM; that for `CN1CCCC2(CCN(C(=O)c3csnn3)CC2)C1` was more than 20 µM.

As for `O=C(Oc1ccccc1)N1CCC2(CCCN(C(c3ccccc3)c3ccccc3)C2)CC1`, the Potency was more than 20 µM. The value for `O=C(c1csnn1)N1CCC[C@@]2(CCN(Cc3ccncc3)C2)C1` was more than 20 µM; that for `c1ccc(CN2CCC3(CCNCC3)CC2)cc1` was more than 20 µM. In the case of `c1cc(CN2CCC3(CCNCC3)CC2)ccn1`, the Potency is more than 20 µM. In the case of `c1cc(N2CCCC3(CCNCC3)C2)ccn1`, the Potency was more than 20 µM. The figure for `COC(=O)N1CCC2(CCCN(C)C2)CC1` is more than 20 µM; for `c1ccc(N2CCCC3(CCNCC3)C2)nc1` it is more than 20 µM. The figure for `CC(C)CN1CCCC2(CCN(C(=O)Oc3ccccc3)CC2)C1` is more than 20 µM; for `O=C(Nc1ccccc1)N1CC2(CCN(C(=O)Oc3ccccc3)CC2)C1` it is more than 20 µM.

For the compound `c1ccc(N2CC[C@@]3(CCCNC3)C2)cc1`, the Potency was more than 20 µM. The value for `COC(=O)N1CCC2(CCN(CC(C)C)CC2)CC1` was more than 20 µM; that for `O=C(Oc1ccccc1)N1CCC2(CCN(Cc3ccccc3)CC2)CC1` was more than 20 µM. In the case of `CN1CCN(c2ncc3ncc(=O)n(C)c3n2)CC1`, the Potency is more than 20 µM. The figure for `O=C(c1ccncc1)N1CCC2(CC1)CN(Cc1ccccc1)C2` is more than 20 µM; for `N#Cc1ccc(CN2CC[C@@]3(CCCN(C(=O)Oc4ccccc4)C3)C2)cc1` it is more than 20 µM; for `CC(C)CN1CCC2(CC1)CCN(C(=O)Oc1ccccc1)CC2` it is more than 20 µM.

Consider `O=C(c1csnn1)N1CCC2(CC1)CN(Cc1ccncc1)C2`, for which the Potency was more than 20 µM. The figure for `COc1ccc(NC(=O)N2CC[C@@]3(CCCN(C(=O)Oc4ccccc4)C3)C2)cc1` is more than 20 µM.

Turning to `COc1ccc(NC(=O)N2CC3(CCN(C(=O)Oc4ccccc4)CC3)C2)cc1`, the Potency is more than 20 µM. The value for `O=C(Nc1cccc(F)c1)N1CC2(CCNCC2)C1` was more than 20 µM; that for `O=C(Oc1ccccc1)N1CCC2(CCCN(Cc3ccccc3)C2)CC1` was more than 20 µM. The value for `O=C(Nc1cccc(F)c1)N1CCCC2(CCN(C(=O)Oc3ccccc3)CC2)C1` was more than 20 µM.

Regarding `c1ccc(N2CCC3(CCNCC3)CC2)cc1`, the Potency was more than 20 µM.
